Most compounds without a hit are left out; they make up all but 11% or so of the library.
3T3 cytotox – Cytotoxic Profiling in NIH 3T3 Cell Line of Diverse Libraries Using Quantitative High-Throughput Screening; NIH 3T3 viability, CellTiter-Glo ATP luminescence, 48-72 h; Potency, µM (series often up to 96.7 µM), actives largely listed as inhibitors; 94,000 tested, 4.3% active; further: nearly all actives have a fitted effect of over 55% in size
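Luminescent ATP readout (CellTiter-Glo, 10 min RT) after 48 or 72 hr compound exposure of NIH 3T3 cells seeded at 400 cells/well in 1536-well format; quantitative HTS.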
NPR1 antag – Natriuretic polypeptide receptor (hNpr1) antagonism - Primary qHTS; 76,000 tested, 1.6% active; Potency, µM (top dose mostly 46.3 µM), most hits filed as inhibitors; HEK293 hNpr1 GloSensor cGMP, ANP-stimulated luminescence; Atrial natriuretic peptide receptor 1 (Homo sapiens), P16066; calls by dose curve; further: nearly all actives have a fitted effect of over 60% in size
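HEK293 cells stably expressing human Npr1 and cGMP GloSensor pGS-40F, loaded 2 h with 2% GloSensor reagent, given compound 30 min at room temperature. Luminescence read before and 20 min after 0.1 nM hNppA.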
HEK293 tox – Cytotoxic Profiling in HEK 293 Cell Line of Diverse Libraries Using Quantitative High-Throughput Screening | HEK 293 viability, ATP luminescence (CellTiter-Glo), 48-72 h | Potency, µM (series often up to 115 µM), hits mostly inhibitors | 94,000 tested, 6.6% active | AID 1345083, 2018; further: nearly all actives have a fitted effect of over 60% in size
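CellTiter-Glo luminescence (cellular ATP) was read after 48 or 72 hr of compound exposure at 37 degree Celsius. Cells were HEK 293 plated at 250 cells/well.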
FLuc inh-1 – Firefly luciferase inhibition profiling of diverse chemical library using quantitative high-throughput screening | purified P. pyralis luciferase, luminescence, biochemical | Potency, µM (highest dose often 115 µM), most hits filed as inhibitors | 76,000 tested, 2.5% active | AID 1347043, 2019; further: nearly all actives have a fitted effect of over 65% in size
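Biochemical qHTS: compound (6-point titration) added to 10uM D-luciferin plus 10uM ATP in Tris acetate pH 7.5 buffer with Mg, Tween-20 and BSA, then purified enzyme at 10nM; light output imaged.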
FLuc SDR -ATP – Firefly luciferase (FLuc-C-HiBiT) SDR gain of signal screen - without ATP; Potency, µM (titrated, usually from 32.7 µM), most hits filed as activators; shares compounds with FLuc inh-1; 1,300 tested, 7.8% active; Purified FLuc-C-HiBiT, Nano-Glo HiBiT luminescence, no ATP; further: nearly all actives have a fitted effect of over 55% in size
FLuc SDR ATP – Firefly luciferase (FLuc-C-HiBiT) SDR gain of signal screen - plus ATP. shares compounds with FLuc inh-1. purified FLuc-C-HiBiT + ATP, HiBiT complementation luminescence. Potency, µM (titrated, usually from 32.7 µM), hits mostly activators. 1,300 tested, 8.7% active;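 further: signal reports ligand binding via conformational change of the enzyme rather than luciferase catalysis; nearly all actives have a fitted effect of over 55% in size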
FLuc inh-2 – Firefly luciferase (FLuc-C-HiBiT) enzymatic inhibition screen - Functional assay. 1,300 tested, 42% active. shares compounds with FLuc inh-1. purified FLuc-C-HiBiT enzyme, luciferin luminescence. Potency, µM (series often up to 32.7 µM), usual class: inhibitors; further: nearly all actives have a fitted effect of over 70% in size
Of the large screens only hits and unclear results are named; the others gave an inactive call (follow-up assays come after a bar, where shown); ! = not confirmed by another sample. Unless noted, the call rests on the fitted dose curve; in most records, active means well fitted curve in the direction sought with a large enough effect; inconclusive means small, poorly fitted or top-dose-only effect, or another doubt; inactive means no such curve, though single readings can be large; an effect the other way counts as inactive or inconclusive.

O=S(=O)(Cc1ccccc1)NCc1cccnc1Oc1ccccc1	none
COCC1CN(S(=O)(=O)c2cnc[nH]2)CC12CCNCC2 (stereo not drawn)	none
O=C(NCc1ccccc1)NC[C@H]1O[C@@H]2C[C@@H](CC(=O)N3CCOCC3)O[C@@H]2[C@@H]1O	none
Cc1ccc(-c2noc(-c3ccccc3Br)n2)cc1	none (no result: 3T3 cytotox, NPR1 antag, HEK293 tox, FLuc inh-1) | FLuc SDR -ATP inconclusive | FLuc SDR ATP inconclusive | FLuc inh-2 1.57µM
CC(c1ccc(-n2cncn2)cc1)n1ccnc1-c1cc2n(n1)CCNC2 (stereo not drawn)	HEK293 tox inconclusive
COc1cccc(-c2csc(CN3CCCC(C)(NC(C)=O)C3)c2)c1 (stereo not drawn)	3T3 cytotox inconclusive, HEK293 tox inconclusive, FLuc inh-1 5.01µM | FLuc SDR -ATP inactive | FLuc SDR ATP inactive | FLuc inh-2 inconclusive
Cc1nc(CN2C[C@H](C(=O)N3CCN(CCO)CC3)C[C@@H]2c2ccc(F)cc2)cs1	3T3 cytotox inconclusive (no result: NPR1 antag)
COCCNC(=O)[C@@H]1C[C@H](Oc2ccccc2)CN1C(=O)c1ccc(OC)nc1OC	none
Cc1ccc(-c2noc(-c3nc(C(C)C)no3)n2)cc1	FLuc inh-1 7.08µM | FLuc SDR -ATP inactive | FLuc SDR ATP inactive | FLuc inh-2 inconclusive
COC(=O)c1ccccc1NC(=O)N1CCC[C@@H](O)[C@H](NC(=O)c2ccc(OCc3ccccc3)cc2)C1	3T3 cytotox inconclusive, HEK293 tox inconclusive
CCCCC(=O)Nc1cc(-c2nc3ccccc3s2)ccc1C	none (no result: 3T3 cytotox, NPR1 antag, HEK293 tox, FLuc inh-1) | FLuc SDR -ATP inactive | FLuc SDR ATP inactive | FLuc inh-2 inactive
COc1ccc(-c2nc3ncccc3[nH]2)cc1	3T3 cytotox 79.4µM!, HEK293 tox 79.4µM, FLuc inh-1 12.6µM | FLuc SDR -ATP inconclusive | FLuc SDR ATP inconclusive | FLuc inh-2 16µM
Cc1cccc(-c2nc3ccc(C(=O)N4CCN(C)CC4)cc3o2)n1	none (no result: NPR1 antag, FLuc inh-1)
CC(=O)Nc1cc(-c2nc3ccccc3s2)ccc1C	none (no result: 3T3 cytotox, NPR1 antag, HEK293 tox, FLuc inh-1) | FLuc SDR -ATP inactive | FLuc SDR ATP inactive | FLuc inh-2 inconclusive
CCCc1ccc(OCc2ccc(C(=O)Nc3ccccc3C(=O)OC)o2)cc1	none (no result: 3T3 cytotox, NPR1 antag, HEK293 tox, FLuc inh-1) | FLuc SDR -ATP inactive | FLuc SDR ATP inconclusive | FLuc inh-2 inconclusive
CCCN1C(=O)c2ccc(-c3nc4ccccc4s3)cc2C1=O	none (no result: 3T3 cytotox, NPR1 antag, HEK293 tox, FLuc inh-1) | FLuc SDR -ATP inconclusive | FLuc SDR ATP inactive | FLuc inh-2 1.97µM
CCN1CCN(C(=O)Cn2c(C)ccc(NC(=O)Nc3ccc(C)cc3)c2=O)CC1	FLuc inh-1 4.47µM | FLuc SDR -ATP inconclusive | FLuc SDR ATP inconclusive | FLuc inh-2 4.95µM
CN1CCC2(C1)CN(CC1CC1)c1ccc(C(=O)NC3CCC3)cc12 (stereo not drawn)	3T3 cytotox inconclusive, HEK293 tox inconclusive
CN1C(=O)c2cccn2CC1C(=O)NCc1nc2ccccc2n1C (stereo not drawn)	none (no result: NPR1 antag, FLuc inh-1)
Fc1ccc(NCc2ccccc2-c2nnc(-c3ccccc3Cl)o2)cc1Cl	none (no result: 3T3 cytotox, NPR1 antag, HEK293 tox, FLuc inh-1) | FLuc SDR -ATP inactive | FLuc SDR ATP inactive | FLuc inh-2 inconclusive
O=C(Cn1cccn1)N1CCOC(Cc2cccc(C(F)(F)F)c2)C1 (stereo not drawn)	none
COc1ccc(NC(=O)Nc2ccc(C)n(CC(=O)NCC(C)C)c2=O)cc1	FLuc inh-1 1.58µM | FLuc SDR -ATP 7.85µM | FLuc SDR ATP inconclusive | FLuc inh-2 3.51µM
O=c1c2c3c(nn2ccn1Cc1cc(F)ccc1F)CCCC3	3T3 cytotox inconclusive, HEK293 tox inconclusive
Cc1ccc(NC(=O)Nc2ccc(C)n(CC(=O)NCCC(C)C)c2=O)cc1	3T3 cytotox 35.5µM, NPR1 antag inconclusive, HEK293 tox 28.2µM, FLuc inh-1 0.562µM | FLuc SDR -ATP inconclusive | FLuc SDR ATP inconclusive | FLuc inh-2 1.11µM

Compound activity: PubChem, National Center for Advancing Translational Sciences (NCATS)
